# Screens: PubChem BioAssay, The Scripps Research Institute Molecular Screening Center
# MsrA inh – bovine MsrA inhibition; purified bovine MsrA, absorbance read-out; inhibition, % at 15.5 µM; 0.75% of 360,000 active; in the data active = inhibition above about 4.5%
# proKLK7 act – activates the human kallikrein-7 zymogen | 0.9% of 370,000 active | AID 652039 | purified proKLK7, EDANS-DABCYL substrate fluorescence; 100% is mature enzyme control, 0% vehicle | P49862 | activation, % at 7 µM;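 active = activation above the mean of all tested compounds plus 3 SD, computed per campaign excluding outliers beyond control limits, cut at about 13% in these data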
# Target sequence (P49862 whole entry, looked up): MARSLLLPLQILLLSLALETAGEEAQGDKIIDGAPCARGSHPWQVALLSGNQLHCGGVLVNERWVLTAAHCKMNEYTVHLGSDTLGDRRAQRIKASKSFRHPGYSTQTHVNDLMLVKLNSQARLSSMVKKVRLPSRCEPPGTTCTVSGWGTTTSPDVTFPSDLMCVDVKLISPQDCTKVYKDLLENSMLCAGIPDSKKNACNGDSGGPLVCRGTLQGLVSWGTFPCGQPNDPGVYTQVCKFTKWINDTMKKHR
# SMARCA2 activ – increases SMARCA2 function in MMTV reporter cells. activation, % at 9.1 µM. 1% of 370,000 active. MG213 cells, MMTV-luciferase reporter, dexamethasone, overnight; in the data active = activation above about 7.8%
# MsrA act – activates bovine MsrA enzyme | activation, % at 10.6 µM | purified bovine MsrA, absorbance read-out | 0.3% of 360,000 active | AID 602163; in the data active = activation above about 7.5%
# Hits are given with their value; - = inactive; . = not tested or not shown. In the library only some 2.8% were active in any assay of this set; here they are far more common.
SMILES,MsrA inh,proKLK7 act,SMARCA2 activ,MsrA act
CCOc1cc(/C=N/Nc2nnc(C)n2N)ccc1O,-,-,-,-
Nc1nc(N)nc(-c2cc(F)ccc2O)n1,-,-,7.9,-
O=C(O)c1ccccc1NS(=O)(=O)c1ccc(N/N=C/c2ccc(O)c(O)c2)c([N+](=O)[O-])c1,4.8,-,-,-
O=C1[C@@H]2CSCCS(=O)(=O)N2C(=O)N1C1CCCCC1,-,-,-,.
N#CC(C(O)c1ccccc1)N1CCOCC1 (configuration not stated),-,-,-,-
CN1CCN(C2=C(NS(=O)(=O)c3ccccc3)C(=O)c3ccccc3C2=O)CC1,.,.,.,15.4
CCOC(=O)[C@]12CCCCC/C=C\1N(CCc1ccc(Cl)cc1)C(=O)[C@H]2CC(=O)N1CCOCC1,.,-,-,.
COc1ccc(C(=O)N/N=C/c2sc(N3CCOCC3)nc2-c2ccccc2)cc1OC,-,-,-,-
COCOc1ccc(-c2ncc(OC)nc2NC(=O)c2ccsc2)cc1,-,-,-,-
Cc1ccnc(NS(=O)(=O)c2ccc(NC(=O)/C=C/c3ccccc3)cc2)n1,-,-,-,-
COc1cccc(CCNS(=O)(=O)c2c(C)n[nH]c2C)c1,.,-,-,.
Cc1ccccc1N/N=C/c1sc(=O)n(Cc2cccc(C(=O)O)c2)c1Cl,-,-,-,-
Nc1cc2ccncc2c2ccccc12,-,103,-,-
CN(Cc1ccccc1)C(CNS(=O)(=O)c1ccccc1)c1ccccc1 (configuration not stated),-,-,-,-
COc1ccc(/C=N/NC(=O)CN2CCSCC2)c(OC)c1,-,-,-,-
CC(C)C[C@H]1COc2c(Cl)cccc2S(=O)(=O)N1Cc1cccc(Cl)c1,-,-,-,.
O=C(Nc1ccc(NC(=O)c2cc([N+](=O)[O-])ccc2N2CCOCC2)cc1)c1cccs1,4.6,-,-,-
Cn1c(-c2ccc(F)cc2)cc2onc(-c3c(F)cccc3Cl)c2c1=O,-,-,10,.
CCC(C)[C@H](NC(=O)C1CC(=O)N(c2ccc(OC)cc2)C1)C(=O)NC1CCCC1 (some centres not stated),-,-,8.0,-
CC(C)(C)C1CCC(=NNC(=O)c2ccccc2-n2cccc2)CC1 (configuration not stated),-,-,11.1,-
Cc1c(Cc2ccccc2)[n+](=O)c2ccccc2n1[O-],-,-,-,-
CCCCN1CC(=O)N2[C@@H]3c4cc(OC)ccc4OC[C@@H]3[C@H](C(=O)OCC)[C@]2(C)C1=O,-,-,-,-
CCCCC1(C)OC(=O)C(=Cc2ccc(N(CC)CC)cc2)C(=O)O1 (configuration not stated),5.2,-,-,-
CC(=O)NC(Cc1ccc2c(c1)OCO2)C(=O)N1CCCN(C(C)=O)CC1 (configuration not stated),.,-,-,.
Cn1cc(C(=O)N/N=C/C(Br)=C\c2ccccc2)ccc1=O,5.4,-,-,-
SMILES,MsrA inh,proKLK7 act,SMARCA2 activ,MsrA act
CCOC(=O)Oc1ccc2c(=O)c(Oc3cc(C)cc(C)c3)coc2c1,-,35.9,-,-
CCN(CC)c1ccc(C=Nc2ccccc2)c(O)c1,-,-,-,-
COc1cccc(C(=O)Oc2ccc(/C=N/Nc3ccc(C(=O)O)cc3)cc2OC)c1,4.6,-,-,-
CCCCn1c(SCC(N)=O)nc2ccc(N3CCOCC3)cc2c1=O,-,16,-,-
O=[N+]([O-])c1ccc2[nH]c(=S)sc2c1,-,-,-,9.6
Cn1c(C(=O)N2CCN(C(=O)c3ccco3)CC2)cc2c(=O)n3ccccc3nc21,-,46,-,-
CNC(=O)COC(=O)c1cc(-c2ccco2)nc2ccccc12,-,130.5,-,-
CC(=O)c1c(OC(=O)c2ccco2)c2ccccc2n1C,4.6,-,-,-
COc1cc(NC(=O)c2ccc(C)cc2)c(OC)cc1NC(=O)CN1CCCCC1,-,-,-,-
Cc1cccc(NC(=O)CSc2nnc(-c3ccco3)c(-c3ccco3)n2)c1,4.9,-,-,-
COc1ccc2c(CC(=O)Nc3ccccc3OC)coc2c1,-,-,-,-
O=C1N=c2ccccc2=C1c1sc(Nc2ccc(O)cc2)nc1O,-,-,7.8,-
C=CCN1C(=O)[C@@H](CC(=O)NCc2ccc(OC)c(OC)c2)[C@]2(C(=O)OC)CCCCC=C12,.,-,-,.
Cc1sc(-c2ccccn2)nc1OC(=O)c1ccc(Cl)c(Cl)c1,-,-,-,-
CC(C)CNS(=O)(=O)/C=C/c1ccc(F)cc1CNC(=O)OC(C)(C)C,.,-,-,.
COc1ccc(-c2ccc3c(n2)CCCN3S(=O)(=O)c2ccccc2)cc1,-,-,-,.
COc1ccc(OC)c(Cc2nnc(CCC(=O)N3CCN(C4CCCC4)CC3)o2)c1,-,-,7.8,-
CC(Cc1ccccc1)NC(=O)c1ccc([N+](=O)[O-])cc1 (configuration not stated),-,-,7.8,-
COc1ccc(Cn2c(SCc3ccc(C)cc3)nc3cc(OC)c(OC)cc3c2=N)cc1Cl,-,-,9.2,-
COc1ccccc1NC1=C(C)C(=O)CC1,-,-,-,-
Cc1cc(C(=O)NCc2cccs2)no1,-,-,-,-
CS(=O)(=O)c1ccc2nc(NC(=O)c3cccs3)sc2c1,6.8,-,-,-
CCOC(=O)N1CCC(=NNC(=O)c2ccccc2F)CC1,-,-,11.1,-
CC1CCN(S(=O)(=O)c2ccc(C(=O)Nc3ccccc3-c3nc4ccccc4[nH]3)cc2)CC1,-,-,9.7,-
COC(=O)[C@H](C)N(Cc1cn(Cc2ccccc2)nn1)S(=O)(=O)c1ccccc1Br,.,-,7.8,.
SMILES,MsrA inh,proKLK7 act,SMARCA2 activ,MsrA act
CCOc1cc(C2C3=C(CCCC3=O)Nc3nc(C(=O)OC)nn32)ccc1OC (configuration not stated),-,-,-,-
CC1=C2NC(N)=[N+](Cc3ccccc3)CC2n2c(=O)n(-c3ccccc3)c(=O)n2C1 (configuration not stated),.,-,-,.
O=C(/C=C/c1ccccc1)NCCOc1ccccc1,-,-,7.8,-
CC(C)(C)OC(=O)N1CC=C2C(C#N)=C(N)C(C#N)(C#N)C(c3cccs3)C2C1 (configuration not stated),-,-,-,-
O=C(Nc1ccccc1)N1CCC(c2ccccc2)C1 (configuration not stated),-,-,7.8,-
CN1C=C/C(=C\c2cc[n+](C)c3ccccc23)c2ccccc21,48,-,-,-
C/C(=N\O)c1sc(-c2ccccc2)nc1C,-,-,7.9,-
COc1ccc(Nc2nnc(-c3ccc4c(c3)OCO4)o2)cc1,-,-,-,.
COc1c2c(c(OC)c3c1c(=O)c1ccccc1n3C)OCO2,-,-,7.9,-
Cc1cccc(C2=NN(c3ccccc3)[C@@H](C(=O)N3CCOC3=O)[C@@H]2c2ccc([N+](=O)[O-])cc2)c1,5.5,-,-,-
COc1ccc(C(=O)N2CCN(c3ccc([N+](=O)[O-])c(-n4nc(C)cc4C)c3)CC2)cc1,-,-,11.6,-
O=C(Nc1nc2c(cc3c4c(cccc42)CC3)s1)c1ccccc1Cl,4.6,-,-,-
CN1CCN(C(=O)CCN2C(=O)/C(=C\c3ccccc3F)SC2=S)CC1,-,-,-,-
CCc1ccc(/C=C2/SC(=S)N(CC(=O)Nc3nc4ccccc4s3)C2=O)cc1,-,-,-,13
